Compound activity (PubChem)
TRb SRC2 PPI: TRbeta-SRC2 interaction inhibition. P10828. TRbeta-SRC2 peptide binding, fluorescence polarization; receptor liganded with 1 µM T3. Potency, µM (titrated, usually from 106 µM), without a hit: at the highest dose activity change, negative = inhibition, hits mostly inhibitors. 280,000 compounds, 0.065% hits;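 note: potency is the fitted concentration of half-maximal effect; plate controls were bound peptide for no effect and peptide without receptor for full effect; nearly all actives have a fitted effect of over 50% in size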
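Human TRb ligand-binding domain (0.6 uM) is mixed with 20 nM Texas Red SRC2 peptide and 1 uM T3; after compound addition and 5 hr at ambient temperature, polarization is measured and normalized to unbound and bound controls.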
TexasRed fluor: counter-screen for TRb-SRC2 inhibitors: fluorescence interference. TRb/SRC2 Texas Red total fluorescence interference. Potency, µM (titrated, usually from 106 µM), for inactives: top-dose fluorescence change, negative = quenching. 280,000 compounds, 0.29% hits; active = well fitted curve in either direction with a large enough effect; inconclusive = small, poorly fitted or top-dose-only effect; note: potency is the fitted concentration of half-maximal effect; % is set by controls: 0 for no effect and ±100 for the full control effect
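Human TRβ ligand-binding domain (0.6 uM) and Texas Red SRC2 peptide (20 nM) in Tris buffer with 1 uM T3 and 5% DMSO were incubated with pinned compound for 5 hr at ambient temperature. Total fluorescence was computed as S + 2P (555/632 nm).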
Eya2 phos inh: inhibitors of human Eya2 phosphatase activity; O00167; recombinant Eya2, OMFP fluorescence dephosphorylation (OMFP is methylfluorescein phosphate); Potency, µM (doses to about 76.9 µM), for the others: top-dose activity, negative = inhibition, actives largely listed as inhibitors; 330,000 compounds, 0.006% hits; note: potency is the fitted concentration of half-maximal effect; % is set by controls: 0 for no effect and ±100 for the full control effect
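Eya2 (0.2 uM) preincubated 10 min at ambient with compound, then OMFP substrate added at 50 uM; 10 min reaction in 50 mM HEPES pH 7.5, 50 mM NaCl, 5 uM MgCl2, 0.05% BSA, 1 mM DTT. Fluorescence read at Ex 485/Em 525 nm.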
CBFb-RUNX1 inh: blocks binding between human CBF-beta and RUNX1; Potency, µM (titrated, usually from 59.8 µM), without a hit: at the top dose activity, negative = inhibition, usual class: inhibitors; 230,000 tested, under 10 active; AID 1477; AlphaScreen CBFb-His/RUNX1-biotin binding, biochemical; note: % of control where 0% means no effect
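Bead-based AlphaScreen assay; binding partners His-tagged CBF-beta and biotinylated RUNX1 at 30 nM each. Compound exposure 15 min after a 20-min protein preincubation; bead step 90 min; all steps at room temperature.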
TSHR antag: human thyrotropin receptor antagonism. 330,000 compounds, 0.2% hits. AID 504810. activity change, negative = inhibition, % at 11.5 µM. TSHR-expressing cells, TSH-stimulated cAMP HTRF, 2 h; active compounds read low;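 active = activity change below a set negative limit, meaning inhibition stronger than a set level, cut at about -70% in these data; inconclusive = activity change between two set negative limits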; note: % is set by controls: 0 for no effect and ±100 for the full control effect
Target sequence (P16473 whole entry, looked up): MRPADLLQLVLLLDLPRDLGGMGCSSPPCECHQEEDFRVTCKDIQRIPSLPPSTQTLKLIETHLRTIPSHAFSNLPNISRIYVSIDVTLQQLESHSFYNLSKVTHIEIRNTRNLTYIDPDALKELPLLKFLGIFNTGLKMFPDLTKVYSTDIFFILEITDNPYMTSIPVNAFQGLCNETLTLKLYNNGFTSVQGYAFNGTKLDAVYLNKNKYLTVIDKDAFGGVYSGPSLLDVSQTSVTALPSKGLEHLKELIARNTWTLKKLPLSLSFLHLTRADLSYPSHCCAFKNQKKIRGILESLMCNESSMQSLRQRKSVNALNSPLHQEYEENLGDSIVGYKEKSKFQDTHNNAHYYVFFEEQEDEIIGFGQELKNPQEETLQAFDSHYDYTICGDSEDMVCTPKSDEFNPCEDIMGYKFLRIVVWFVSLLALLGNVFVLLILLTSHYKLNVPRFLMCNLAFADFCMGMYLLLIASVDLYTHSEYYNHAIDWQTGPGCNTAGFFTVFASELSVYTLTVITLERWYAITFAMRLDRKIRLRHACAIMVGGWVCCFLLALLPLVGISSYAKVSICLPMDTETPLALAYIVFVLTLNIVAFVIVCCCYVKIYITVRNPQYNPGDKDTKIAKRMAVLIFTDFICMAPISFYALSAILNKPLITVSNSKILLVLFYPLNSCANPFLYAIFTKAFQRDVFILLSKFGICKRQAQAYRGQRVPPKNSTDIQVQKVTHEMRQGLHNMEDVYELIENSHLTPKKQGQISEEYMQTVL
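Competitive HTRF cAMP read-out (cryptate anti-cAMP antibody, cAMP-d2; 30 min, room temperature) in freshly harvested TSHR cells. Compounds added before TSH at EC80 (4nM final), followed by 2 hours' incubation at 37 deg C.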
USP2a inh: USP2a (human) protease inhibition. USP2 core, Ub-CHOP2 coupled fluorogenic reporter, 485/531. 330,000 compounds, 0.01% hits. Potency, µM (doses to about 38.3 µM), for inactives: at the highest dose activity change, negative = inhibition, most hits filed as inhibitors. O75604;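 note: potency is the fitted concentration of half-maximal effect; plate controls were DMSO wells for no effect and full inhibition by NEM control for full effect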
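USP2 core (10nM final) preincubated 30min RT with compound in 20mM Tris-HCl pH 8.0, 2mM CaCl2, 2mM beta-mercaptoethanol, 0.05% CHAPS; 25nM Ub-CHOP2 plus 25nM reporter substrate added, fluorescence (Ex485/Em531) read after 60min.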
* hit, by the source's call; u = inconclusive; x = not tested or not shown; ! = a repeat was not active; [ ] = remark or other dose. Shown are actives, neighbours in structure and some others; about 0.38% of the full set was active somewhere. Unless noted, calls come from the whole dose curve; as a rule, active = well fitted curve in the direction sought with a large enough effect; inconclusive = small, poorly fitted or top-dose-only effect, or another doubt; inactive = no such curve, though single readings can be large; an effect the other way counts as inactive or inconclusive.

SMILES	TRb SRC2 PPI	TexasRed fluor	Eya2 phos inh	CBFb-RUNX1 inh	TSHR antag	USP2a inh
O=C(N/N=C/c1ccc(F)cc1)c1cc(-c2ccco2)nc2ccccc12	3%	32µM*[quencher]	1%	x	8	u
O=C(O)CCCC/C=C(\c1ccccc1)c1cccnc1	9%	0%	x	x	x	x
CCN(C(=O)CSc1nc2ccccc2c2nc(CCn3c(C)nc4ccccc43)nn12)c1cccc(C)c1	1%	-3%	x	x	x	x
CC1=CC(=O)CC(C)(C)C1	-2%[201 µM]	-3%[201 µM]	x	x	x	x
c1ccc2c(c1)CCN(c1ncnc3c1[nH]c1ccccc13)C2	-4%	-4%	-2%	6%	u	0%
COc1cccc2c1C(=O)c1c(O)c3c(c(O)c1C2=O)C[C@](O)(C(=O)CO)C[C@@H]3O[C@H]1C[C@H](N)[C@@H](O)[C@H](C)O1	3%	1%	x	x	x	x
CCOC(=O)CSc1nnc2cc(C)c3ccccc3n12	0%	2%	0%	-1%	3	3%
Cc1cccc(C)c1NC(=O)CN(C)S(=O)(=O)c1ccc2[nH]c3c(c2c1)CCCC3	-8%	22µM*[quencher]	x	x	x	x
O=C(NCC(c1ccco1)N1CCc2ccccc2C1)C(=O)Nc1ccc(F)cc1F (stereo not given)	x	x	-10%	x	-5	4%
CCCN1CCN(CCCNC(=O)Cn2nc(C)n3c(cc4cc(OC)ccc43)c2=O)CC1	x	x	-3%	x	-88*	4%
COc1ccc(-c2cc(-c3ccc(Cl)cc3)c(C#N)c(SCC(=O)O)n2)cc1	x	x	-15%	x	-72*	-10%
CCCc1cc(=O)oc2cc(C)c3c(C)coc3c12	1%	-3%	-3%	10%	4	0%
Cc1cccc(C)c1NC(=O)N1CCC(C(=O)c2ccc(F)cc2)CC1	x	x	1%	x	-79*	2%
O=C1c2ccccc2-c2onc3ccc(NCCCn4ccnc4)c1c23	16µM*	45µM*[fluorescent]	u	u	-12	u
COc1ccc(-c2noc(-c3ccc(C)cc3Cl)n2)cc1OC	-7%	0.13µM*[quencher]	x	x	x	x
Oc1ccc(C(c2ccc(O)cc2)C(Cl)(Cl)Cl)cc1	2%[201 µM]	-1%[201 µM]	x	x	x	x
COc1ccc(OC)c(CNC(=O)c2cc(-c3ccc(Cl)s3)nc3ccccc23)c1	-1%	u	x	x	x	x
COc1cccc(NC(=O)CC(C)S(=O)(=O)c2ccc3c(c2)NC(=O)CO3)c1 (stereo not given)	-11%	20µM*[quencher]	x	x	x	x
CN(C)c1ccc(C(=C2C=CC(=[N+](C)C)C=C2)c2ccc(N(C)C)cc2)cc1	100µM*	-10%[201 µM]	x	x	x	x
Nc1nc(-c2ccco2)c(-c2ccco2)s1	7%	-7%	-10%	-18%	-15	1%
C=Cc1ccccc1Br	0%[201 µM]	0%[201 µM]	x	x	x	x
COc1ccc(C(=O)Nc2cccc(NC(=O)c3cccs3)c2)cc1OC	x	x	1%	x	-130*	0%
COc1ccc(CC2=CC(=O)c3ccccc3C2=O)cc1	x	x	4%	x	-83*	-1%
Cc1cc(C)cc(OC(C)C(=O)NCCCn2ccnc2)c1 (stereo not given)	x	x	-5%	x	-104*	3%
Cc1ccc(NC(=O)CSc2nc(C)c(Cc3ccccc3)c(=O)[nH]2)cc1C	u	40µM*![quencher]	4%	-2%	-7	8%
SMILES	TRb SRC2 PPI	TexasRed fluor	Eya2 phos inh	CBFb-RUNX1 inh	TSHR antag	USP2a inh
COc1ccc(CNC(=O)c2cc(-c3cccs3)nc3ccccc23)c(OC)c1	-10%	0.022µM*[quencher]	x	x	x	x
CCC(=O)/C=C1/Sc2ccc(OC)cc2N1CCO	0%	-3%	7%	0%	1	4%
COc1cccc2c1C(=O)c1c(O)c3c(c(O)c1C2=O)C[C@@](O)(C(=O)CO)C[C@@H]3OC1C[C@@H](N)[C@H](O)[C@H](C)O1 (stereo not given in full)	14µM*	40µM*[fluorescent]	x	-25%	x	x
COc1ccc(-n2nc(C(=O)NCC(=O)Nc3cc(OC)c(OC)c(OC)c3)c3ccccc3c2=O)cc1	x	x	-8%	x	-1	1%
Cc1c2cc(O)c(=O)cc-2oc2cc(O)c(O)cc12	-13%	9%	u	x	-7	u
CCn1c(CSc2nccn2C)nc2cc(C(=O)O)ccc21	u	13µM*[fluorescent]	-4%	23%	5	7%
CCCS(=O)(=O)N1CC(=O)N(c2cc(C)cc(C)c2)C(C)(C(=O)NC2CCCCCC2)C1 (stereo not given)	1%	-18%	x	x	x	x
O=C(c1cccc(Cl)c1)N1CCN(Cc2ccc3c(c2)OCO3)CC1	x	x	7%	x	-120*	1%
O=C(NCC(c1cccnc1)N1CCc2ccccc21)c1ccc(F)cc1 (stereo not given)	u	0.079µM*[quencher]	x	x	x	x
CCOC(=O)c1c(S(=O)(=O)NCC(=O)N2CCN(c3cccc(Cl)c3)CC2)c(C)n(C)c1C	-23%	0.35µM*[quencher]	x	x	x	x
CCN(CC)c1ccc2nc3ccccc3[n+](CC)c2c1	x	x	u	x	-140*	u
Cc1ccc(-c2csc(NC(=O)c3cc([N+](=O)[O-])ccc3N3CCOCC3)n2)cc1	10%	-1%	13%	2%	2	0%
CC(C)c1ccc(C(C)C)cc1	4%[201 µM]	-3%[201 µM]	x	x	x	x
Cc1ccc(Cl)cc1N1CCN(C(=O)c2ccc(CS(=O)(=O)c3ccc(Br)cc3)o2)CC1	-7%	1000µM*[quencher]	x	x	x	x
CCOc1cc(C(=O)OCc2cc(=O)n3nc(C4CC4)sc3n2)cc(OCC)c1OCC	-2%	-2%	x	x	x	x
O=C(Cn1cnc2c(nc3n2CCCCC3)c1=O)Nc1ccc(F)c(Cl)c1	-7%	18µM*[quencher]	x	x	x	x
O=C(NCCc1csc(-c2ccc(F)cc2)n1)c1c(F)cccc1Cl	-12%	0.0002µM*[quencher]	x	x	x	x
Nc1c(C(=O)Nc2ccccc2Br)sc2nc(-c3cccs3)ccc12	9%	-22%	x	x	x	x
Cc1ccc(CNC(=O)Cc2c(C)c3c(cc(C)c4c(C)coc43)oc2=O)cc1	3%	-3%	x	x	x	x
O=C(CCOc1ccccc1)Nc1cccc([N+](=O)[O-])c1	-7%	3%	2%	-14%	22	4%
COc1cccc(NC(=O)C(=O)NCC(c2cccnc2)N2CCN(c3ccccc3)CC2)c1 (stereo not given)	-17%	100µM*[quencher]	x	x	x	x
CCCSC1=C(C#N)C(c2cccs2)C(C(=O)Nc2ccccc2)=C(C)N1 (stereo not given)	-4%	1%	-3%	-11%	-79*	-10%
Cc1cc(C(=O)COC(=O)c2ccc(O)cc2O)c(C)n1-c1ccccc1	x	x	-15%	x	u	-10%
Nc1ccn(Cc2ccccc2F)n1	8%	-2%	-8%	-13%	-72*	0%
CCOc1ccccc1CNC(=O)c1oc2c(c1C)-c1[nH]ncc1CC2	6%	2%	x	x	x	x
